According to PubChem BioAssay:

assay: COS7 lysate on small-molecule microarray, probe aHis, 635 nm (AID 1123); settings: COS7 cell lysate, fluorescence, higher = more signal;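 further: z-score combines 667nm fluorescence intensity with signal-to-noise per printed compound spot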

| SMILES | composite z-score |
| --- | --- |
| O=C1O[C@@H](c2ccccc2)[C@@H](c2ccccc2)N2[C@@H](c3ccc(OCCO)cc3)[C@]3(C(=O)Nc4ccc(C#CC5=CCCCC5)cc43)[C@@H](C(=O)N3CCCCCCC3)[C@H]12 | 3.59 |
| CN1C(=O)C2C=CC(C(O)c3ccccc3)N(N3CCCCC3)C2C1=O (stereo not given) | 2.37 |
| C[C@H]1C2[C@H](Cc3ccccc3)NC(=O)[C@]23C(=O)NCC(=O)N2CCC[C@H]2C(=O)NC/C=C/CCC/C=C/C3[C@@H]2O[C@]12C (stereo not given in full) | -0.18 |
| NC(=O)NCC#Cc1ccc2c(c1)[C@]1(C(=O)N2)[C@H](C(=O)O)[C@H]2C(=O)O[C@H](c3ccccc3)[C@H](c3ccccc3)N2[C@@H]1c1ccc(O)cc1 | 0.361 |
| O=C(O)C1N=C(c2ccc(OCCCO)cc2)N(c2ccccc2)O1 (stereo not given) | 0.321 |
| CN(C)CCCCCCNC(=O)[C@@H]1C[C@@H]2C(=O)N[C@@H](CCCC[N+](C)(C)C)C(=O)N2[C@@H]1c1ccc(O)cc1 | 0.125 |
| O=C1OCC=C[C@H]2OC34C=CCN(CCN5CCOCC5)C(=O)[C@H]3N(CCO)C(=O)[C@@H]4[C@@H]12 (stereo not given in full) | -0.214 |
| CS(=O)(=O)CCOC(=O)C1=CC(CCCO)=CC(C2CC2)N(Cc2cc3c(cc2Br)OCO3)C=C1C(=O)OCCS(C)(=O)=O (stereo not given) | 0.88 |
| CCCC=C(CCC)[C@@H](NS(=O)(=O)c1ccc(Cl)cc1)c1ccc(C(=O)OC)cc1 | 0.314 |
| [N-]=[N+]=Nc1ccccc1C[C@@]1(C(=O)N2CCCCC2)N=C(c2ccc(OCCCO)cc2)O[C@@H]1c1ccccc1N=[N+]=[N-] | 1.33 |
| O=C1O[C@H](c2ccccc2)[C@H](c2ccccc2)N2[C@H]1[C@@H](C(=O)NC[C@H](O)c1ccccc1)[C@]1(C(=O)Nc3ccc(C#CC4=CCCCC4)cc31)[C@H]2c1ccccc1OCCO | 1.32 |
| C=CCC(OC(C)=O)[C@@H]1[C@@H](N(Cc2cc3ccccc3o2)C(=O)Cc2ccc(OC)cc2)c2cc(OCCCO)ccc2N1C(=O)c1ccc2ccccc2c1 (stereo not given in full) | 0.13 |
| O=C1[C@H]2C=C(I)[C@H](C[C@@H]2OCCCCO)[C@@]12CO2 | 0.141 |
| [N-]=[N+]=Nc1ccccc1C[C@]1(C(=O)NCC(O)CO)N=C(c2ccc(OCCCO)cc2)O[C@H]1c1ccccc1 (stereo not given in full) | 2.83 |
| O=C1O[C@H](c2ccccc2)[C@H](c2ccccc2)N2[C@H]1[C@@H](C(=O)NC[C@H](O)c1ccccc1)[C@]1(C(=O)Nc3ccccc31)[C@H]2c1ccc(O)cc1 | 1.19 |
| CCN(CC)c1ccc(N2CC=CC34O[C@@H]5C=CCOC(=O)[C@@H]5[C@H]3C(=O)N(CCCCCCO)[C@@H]4C2=O)cc1 (stereo not given in full) | 0.922 |
| CC1CC/C=C\[C@H]2OC34C=CCN(c5ccc6ccccc6c5)C(=O)[C@H]3N(CCO)C(=O)[C@@H]4C2C(=O)O1 (stereo not given in full) | 0.275 |
| CC=CC(O)C1C=CC2C(=O)N(C)C(=O)C2N1N(c1ccccc1)c1ccccc1 (stereo not given) | -0.213 |
| CCOC(=O)C1=CCC(c2ccc(F)cc2)N(S(=O)(=O)c2ccc(C)cc2)C1 (stereo not given) | 0.75 |
| O=C1C2C=CC(C(O)C=Cc3ccc([N+](=O)[O-])cc3)N(Nc3ccccc3F)C2C(=O)N1c1ccccc1 (stereo not given) | 2.31 |
| C=CCN1Cc2ccccc2[C@@H]2OC(c3ccc(OCCCO)cc3)=N[C@]2(CCS(=O)(=O)c2ccccc2)C1=O | 2.96 |
| O=C(CS)NCCCCCNC(=O)[C@H]1C[C@H]2C(=O)NCC(=O)N2[C@H]1c1ccc(O)cc1 | -0.29 |
| [N-]=[N+]=NCc1ccccc1[C@@H]1OC(c2ccc(OCCCO)cc2)=N[C@]1(CCS(=O)(=O)c1ccccc1)C(N)=O | 3.29 |
| C=CCN1C(=O)[C@]2(Cc3ccccc3)N=C(c3ccc(OCCCO)cc3)O[C@@H]2c2ccccc21 | 2.79 |
| O=C1OCCC/C=C\[C@H]2OC34C=CCN(c5ccc6ccccc6c5)C(=O)[C@H]3N(CCCCCO)C(=O)[C@@H]4C12 (stereo not given in full) | -1.92 |
| CCOc1cc(C(O)C2C=CC3C(=O)N(c4ccccc4)C(=O)C3N2Nc2ccc(C(C)C)cc2)ccc1O (stereo not given) | 2.63 |
| [N-]=[N+]=Nc1ccccc1C[C@]1(C(=O)N2CCCCC2)COC(c2ccc(OCCCO)cc2)=N1 | 2.74 |
| C=C(C(=O)CC[C@H](OC(C)=O)c1ccccc1OCCO)C(C)C | -0.754 |
| Cc1ccc(S[C@]2(C(=O)O)CC(=O)N(C(C)C)[C@@H]2c2ccc(CO)cc2)cc1 | -0.216 |
| CN(C)C(=O)[C@]1(Cc2ccccc2)N=C(c2ccc(OCCCO)cc2)O[C@@H]1c1ccccc1N=[N+]=[N-] | 2.12 |
